Screens (PubChem BioAssay)
An excerpt weighted towards active compounds, which were near 3.6% of everything screened.
BoNT-A LC inh2 – BoNT/A light chain protease inhibitors, primary screen, biochemical, flow cytometry, MLPCN library. Botulinum neurotoxin type A light chain protease (Clostridium botulinum A str. ATCC 3502). multiplex microsphere protease substrate cleavage. inhibition, % at 10 µM. 0.17% of 360,000 active; further: plate controls were buffer without enzyme for full effect and enzyme alone for no effect
BoNT-F LC inh – BoNT/F light chain protease inhibitors, primary screen, biochemical, flow cytometry, MLPCN library; Botulinum neurotoxin type F light chain protease (Clostridium botulinum); inhibition, % at 10 µM; 0.22% of 360,000 active; Multiplex microsphere protease cleavage assay; in the data active means inhibition above about 35%, passing the limit was not always enough; inconclusive means no clear call, values can overlap the other calls; further: plate controls were buffer without enzyme for full effect and enzyme alone for no effect
Anthrax LF prot – Bacillus anthracis LF protease inhibitors, primary screen, biochemical, multiplex microsphere, MLPCN library. Lethal factor (Bacillus anthracis), P15917. multiplex microsphere protease cleavage assay. inhibition, % at 10 µM. 0.12% of 360,000 active; further: plate controls were buffer without enzyme for full effect and enzyme alone for no effect
MazEF act – activators of E. coli MazEF toxin-antitoxin RNase, primary screen, biochemical, fluorescence, uHTS; 0.32% of 350,000 active; activation, % at 20 µM; FAM/BHQ RNA-DNA oligo cleavage fluorescence, 5 h; Endoribonuclease toxin MazF (Escherichia coli (strain K12)), P0AE70; in the data active means activation above about 50%
Target sequence (P0AE70 whole entry, looked up): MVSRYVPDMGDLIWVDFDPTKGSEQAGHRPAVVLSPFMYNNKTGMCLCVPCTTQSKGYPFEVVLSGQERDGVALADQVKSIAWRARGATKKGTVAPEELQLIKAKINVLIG
Bead autofluor – flagged as autofluorescent in microsphere protease counterscreen; compound autofluorescence counterscreen, microsphere flow cytometry; stronger effect = higher value; fluorescence intensity (no concentration beside the values); 3.1% of 360,000 active; AID 624483; in the data active means fluorescence intensity above about 16000; inconclusive means no clear call, values can overlap the other calls
* hit, by the source's call; ? = inconclusive; / = no result shown. Unless noted, no stated cut-off is given here; in the data, active means inhibition above about 30%; inconclusive means no clear call, values can overlap the other calls; inactive means below that.

SMILES	BoNT-A LC inh2	BoNT-F LC inh	Anthrax LF prot	MazEF act	Bead autofluor
O=[N+]([O-])c1ccc(C(=Nc2cccc3ccccc23)N2CCOCC2)cc1	-1.9	-4.3	-4.5	1.2	17545*
CCOC(=O)c1ccc(S(=O)(=O)N2CCN(C3CC(=O)N(c4ccccc4C(F)(F)F)C3=O)CC2)cc1 (centres undefined)	-7.0	-19.4	-3.1	-4.1	6813
Cc1ccc(NC(=O)/C(C#N)=C/c2ccc(C)s2)c(C)c1	0.7	9.8	1.8	189.8*	3253
COc1ccc(NC(=O)Nc2cc(C)ccc2OC(F)F)c(OC)c1	2.3	1.4	-6.2	7.5	22223*
O=C1C2CCCN2C(=O)N1CCCN1CCN(c2ccc([N+](=O)[O-])cc2)CC1 (centres undefined)	-2.7	46.5*	12.1	-19.4	3813
COc1ccc(NC(=S)NCc2ccccc2Cl)c(OC)c1	5.7	-32.7	-26.5	12.7	3290
COC(=O)c1ccc(C(=O)O)nc1	-0.9	0.6	-9.8	7.0	6405
COC(=O)C1=C(NC(=O)c2cccc(OC)c2)CCS1	-1.1	-1.5	-1.7	2.3	22750*
COc1ccc(-c2nnc(SCc3nnc(-c4ccccc4)o3)n2-c2ccccc2)cc1	0.2	5.6	-4.9	68.9*	8897
Cc1cc(C)n(-c2nc(Nc3ccccc3)nc(-n3nc(C)cc3C)n2)n1	-2.1	-22.9	-7.7	9.0	7863
Oc1oc(-c2ccccc2)nc1C=Nc1ccccc1	0.4	-1.8	-0.8	5.2	13340
NS(=O)(=O)c1ccc(S(=O)(=O)N2CCCC(c3ccccc3)C2)cc1 (centres undefined)	-0.2	-0.8	4.1	2.6	2876
CCc1nc2c(OCc3ccc(C(F)(F)F)cc3)cccn2c1N(C)C(=O)c1ccncc1	-0.4	-7.2	-8.0	/	2955
Nc1ccc(C(=O)c2ccc3c(c2)OCCO3)cc1N	0.1	-6.0	-0.3	3.9	21110*
CCc1noc(C)c1C(=O)NNC(=O)c1ccc(N(CC)CC)cc1	0.3	4.2	1.0	-8.9	3946
COc1ccc2c(c1)[nH]c1c(N3CCN(Cc4ccc5c(c4)OCO5)CC3)ncnc12	-0.9	-3.1	-1.7	-4.0	23865*
CCc1nnc(NC(=O)C2CC(=O)N(c3ccc(C)cc3)C2)s1 (centres undefined)	1.4	2.7	-1.8	5.0	15517
CCCn1c(=O)c(C(=O)c2ccccc2)nc2ccccc21	3.4	5.8	1.6	1.7	15413
O=C(NN1C(=O)/C(=C/c2cccs2)SC1=S)c1ccccc1	9.6	40.7*	21.5	-3.7	8439
Cc1ccsc1C(=O)NCCc1ccc(S(N)(=O)=O)cc1	-1.8	-1.1	-3.7	3.6	5780
COC(=O)c1c(N)c(C#N)c2n1CCCCC2	-0.4	-5.8	-5.1	2.6	11422
Cc1ccc(/C=c2\sc3nc(-c4cccs4)nn3c2=O)o1	0.9	3.2	-3.7	-4.5	20038*
CC1(C)Cc2c(sc3c2c(=O)n(-c2ccc(Cl)cc2)c(=O)n3CC(N)=O)CO1	0.9	?	20.7	-9.8	4544
CCC1CCc2[nH]nc(C(=O)O)c2C1 (centres undefined)	1.2	6.2	-0.7	-2.0	8617
COc1ccc(S(=O)(=O)NCc2ccc(C(=O)N3CCN(Cc4ccccc4)CC3)cc2)cc1	0.5	-4.3	-2.6	3.8	4561
SMILES	BoNT-A LC inh2	BoNT-F LC inh	Anthrax LF prot	MazEF act	Bead autofluor
O=C(c1ccc2c(=O)n(CCc3ccccc3)c(=O)[nH]c2c1)N1CCN(c2ccccc2)CC1	-3.3	10.9	-7.8	-3.7	3518
O=C1/C(=C/c2cccc([N+](=O)[O-])c2)CSc2ccc(Cl)cc21	?	?	29.7*	-2.7	3778
Cc1cccc(C)c1-n1nnnc1C(c1ccnc2ccccc12)N1CCN(c2ccccc2F)CC1 (centres undefined)	0.4	6.8	-8.9	/	5897
CCCCNC(=O)c1c(N)n(CCCOC)c2nc3ccccc3nc12	2.8	-4.3	5.9	-6.0	21009*
O=C(Nc1ccccn1)C1CCN(S(=O)(=O)c2cccs2)CC1	-0.6	-3.9	0.5	6.3	9759
CCC(C)c1ccc(O)c(N)c1 (centres undefined)	0.1	-3.3	-3.4	-4.0	16286*
O=C(NC(c1ccccc1)c1ccccc1)c1ccccc1	-0.1	-3.2	2.3	4.9	2977
CCOc1ccc(-c2ccc(C3=CC(=O)C[C@H](c4ccc(F)cc4)C3)cc2)cc1	-0.7	-3.1	-9.9	/	4647
CCCn1c(SCC(=O)NCCc2ccc(OC)c(OC)c2)nc2c1c(=O)n(C)c(=O)n2C	3.5	3.7	-1.6	-4.8	18189*
CC(C)NC(=O)c1ccc(-c2cc(C(F)(F)F)ccc2Cl)o1	0.0	-2.7	-2.4	-7.0	22154*
Cc1cccc2nc(Cn3c(=O)n(CCC(=O)NCc4ccco4)c(=O)c4ccccc43)cc(=O)n12	0.8	-4.6	-0.3	5.5	3373
COc1ccc2c(c1)CCc1c(C(=O)NCCCn3ccnc3)noc1-2	0.6	0.4	-1.8	5.8	22596*
O=C(COC(=O)c1ccccc1F)Nc1ccc2c(c1)OCCO2	1.2	-1.8	-1.3	2.4	?
COCCN(CCOC)C(=O)c1c[nH]c2ccc(S(=O)(=O)N(C)c3ccc(F)cc3)cc2c1=O	2.5	2.4	2.7	7.4	18595*
C/C(=N\NC(=O)c1ccc(Cl)c(Cl)c1)c1ccccn1	11.1	37.4*	-3.5	-1.1	3592
O=[N+]([O-])c1cc(-c2cnc3ccccc3n2)ccc1Oc1ccc(F)cc1	?	2.2	-0.6	-0.5	20404*
COCCCNC(=O)CS(=O)(=O)Cc1nc(-c2cccc(OC)c2)oc1C	-2.9	-4.1	0.7	7.1	20516*
CCSc1nnc([C@@H](N)Cc2c[nH]c3ccccc23)o1	-0.9	-15.6	-10.5	1.6	9078
O=C(CCCN1C(=O)C2CC=CCC2C1=O)Nc1cccc(F)c1 (centres undefined)	-0.6	-2.8	3.6	5.5	5516
O=C(c1cnn2c(C(F)F)cc(-c3ccccc3)nc12)N1CCSCC1	0.0	-6.6	-21.4	-2.7	?
CCc1ccc(NC(=O)N(C2CCCCC2)C(C)c2cccnc2)cc1 (centres undefined)	-1.8	-1.9	-0.3	4.9	20168*
COC(=O)C1=C(C)N(Cc2cccnc2)C(=O)C1	2.0	5.6	0.9	9.8	22058*
O=C(CSc1nnc2ccccn12)NNC(=O)c1cccc([N+](=O)[O-])c1	/	/	/	6.9	/
CN(C)c1nc(SCCOC(=O)COc2ccc(Cl)cc2Cl)nc(N(C)C)n1	?	10.2	-3.8	-7.1	7528
Cc1cc(C(N)=O)nn1-c1c(Cl)cc(Cl)cc1Cl	?	?	-0.6	4.5	4621
c1ccc(-c2nc(NC3CC3)nc(-n3ccnc3)n2)cc1	-5.7	-8.6	1.9	5.1	21514*
